Measured values published in the supplement of paper PMC7411054.

Key:
Conditions in all cases: treatment time: 24 h
A549-ACTB-RAB5A [1] = assay: lowest phenotypically active concentration; higher = less potent
Summary of the method: (§1)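 The reporter lines, fifteen in total and built by gene editing in A549, HepG2 and WPMY1 cells, used BFP for segmentation alongside GFP and RFP/FusionRed markers. Each was treated at 0.3, 1, 3 or 9 µM for 24 h in four wells and then imaged live, with live-cell features normalised to solvent control wells. Deviation meant ≥3 of 4 wells beyond the 95th percentile of control Euclidean distances; reproducibility meant a median replicate Pearson correlation above the 95th percentile of non-replicates. Only conditions meeting both were scored as phenotypically active.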

A549-GM130-SQSTM1 [2] = assay: as above
Summary of the method: as §1

A549-TUBA1B-RELA [3] = assay: as above
Summary of the method: as §1

HepG2-ACTB-RAB5A [4] = assay: as above
Summary of the method: as §1

WPMY1-CANX-COX4 [5] = assay: as above
Summary of the method: as §1

A549-ACTB-RAB5A [6] = assay: phenotypically active (imaging signature differs from DMSO and reproducible) at any of 0.3-9 uM (binary (1 = active, 0 = inactive)); higher = active
Summary of the method: as §1

A549-CANX-COX4 = assay: as above
Summary of the method: as §1

A549-GM130-SQSTM1 [7] = assay: as above
Summary of the method: as §1

A549-TP53BP1-CLTA = assay: as above
Summary of the method: as §1

A549-TUBA1B-RELA [8] = assay: as above
Summary of the method: as §1

HepG2-ACTB-RAB5A [9] = assay: as above
Summary of the method: as §1

HepG2-CANX-COX4 = assay: as above
Summary of the method: as §1

HepG2-GM130-SQSTM1 = assay: as above
Summary of the method: as §1

HepG2-TP53BP1-CLTA = assay: as above
Summary of the method: as §1

HepG2-TUBA1B-RELA = assay: as above
Summary of the method: as §1

WPMY1-ACTB-RAB5A = assay: as above
Summary of the method: as §1

WPMY1-CANX-COX4 [10] = assay: as above
Summary of the method: as §1

WPMY1-GM130-SQSTM1 = assay: as above
Summary of the method: as §1

WPMY1-TP53BP1-CLTA = assay: as above
Summary of the method: as §1

WPMY1-TUBA1B-RELA = assay: as above
Summary of the method: as §1

CCCCCCCCCCNCCSSCc1ccc(Cl)cc1
3 µM: lowest phenotypically active concentration (A549-GM130-SQSTM1 [2]) | lowest phenotypically active concentration (A549-TUBA1B-RELA [3]) | lowest phenotypically active concentration (HepG2-ACTB-RAB5A [4]) | lowest phenotypically active concentration (WPMY1-CANX-COX4 [5])
inactive: phenotypically active (WPMY1-ACTB-RAB5A) 0 | phenotypically active (WPMY1-TUBA1B-RELA) 0
9 µM: lowest phenotypically active concentration (A549-ACTB-RAB5A [1])
active: phenotypically active (A549-ACTB-RAB5A [6]) 1 | phenotypically active (A549-CANX-COX4) 1 | phenotypically active (A549-GM130-SQSTM1 [7]) 1 | phenotypically active (A549-TP53BP1-CLTA) 1 | phenotypically active (A549-TUBA1B-RELA [8]) 1 | phenotypically active (HepG2-ACTB-RAB5A [9]) 1 | phenotypically active (HepG2-CANX-COX4) 1 | phenotypically active (HepG2-GM130-SQSTM1) 1 | phenotypically active (HepG2-TP53BP1-CLTA) 1 | phenotypically active (HepG2-TUBA1B-RELA) 1 | phenotypically active (WPMY1-CANX-COX4 [10]) 1 | phenotypically active (WPMY1-GM130-SQSTM1) 1 | phenotypically active (WPMY1-TP53BP1-CLTA) 1

S=C(S)N1CCCC1 [Pyrrolidinedithiocarbamate ammonium]
active: phenotypically active (A549-ACTB-RAB5A [6]) 1 | phenotypically active (A549-CANX-COX4) 1 | phenotypically active (A549-GM130-SQSTM1 [7]) 1 | phenotypically active (A549-TP53BP1-CLTA) 1 | phenotypically active (A549-TUBA1B-RELA [8]) 1 | phenotypically active (HepG2-ACTB-RAB5A [9]) 1 | phenotypically active (HepG2-CANX-COX4) 1 | phenotypically active (HepG2-GM130-SQSTM1) 1 | phenotypically active (HepG2-TP53BP1-CLTA) 1 | phenotypically active (HepG2-TUBA1B-RELA) 1 | phenotypically active (WPMY1-GM130-SQSTM1) 1
9 µM: lowest phenotypically active concentration (HepG2-ACTB-RAB5A [4])
inactive: phenotypically active (WPMY1-ACTB-RAB5A) 0 | phenotypically active (WPMY1-CANX-COX4 [10]) 0 | phenotypically active (WPMY1-TP53BP1-CLTA) 0 | phenotypically active (WPMY1-TUBA1B-RELA) 0
3 µM: lowest phenotypically active concentration (A549-ACTB-RAB5A [1]) | lowest phenotypically active concentration (A549-GM130-SQSTM1 [2]) | lowest phenotypically active concentration (A549-TUBA1B-RELA [3])

CC(C)(C)c1nc(-c2cccc(NS(=O)(=O)c3c(F)cccc3F)c2F)c(-c2ccnc(N)n2)s1 [dabrafenib]
≤ 0.3 µM: lowest phenotypically active concentration (A549-ACTB-RAB5A [1]) | lowest phenotypically active concentration (A549-GM130-SQSTM1 [2]) | lowest phenotypically active concentration (A549-TUBA1B-RELA [3])
active: phenotypically active (A549-ACTB-RAB5A [6]) 1 | phenotypically active (A549-CANX-COX4) 1 | phenotypically active (A549-GM130-SQSTM1 [7]) 1 | phenotypically active (A549-TP53BP1-CLTA) 1 | phenotypically active (A549-TUBA1B-RELA [8]) 1 | phenotypically active (HepG2-ACTB-RAB5A [9]) 1 | phenotypically active (HepG2-CANX-COX4) 1 | phenotypically active (HepG2-GM130-SQSTM1) 1 | phenotypically active (HepG2-TP53BP1-CLTA) 1 | phenotypically active (HepG2-TUBA1B-RELA) 1 | phenotypically active (WPMY1-ACTB-RAB5A) 1 | phenotypically active (WPMY1-CANX-COX4 [10]) 1 | phenotypically active (WPMY1-TUBA1B-RELA) 1
inactive: phenotypically active (WPMY1-GM130-SQSTM1) 0 | phenotypically active (WPMY1-TP53BP1-CLTA) 0
3 µM: lowest phenotypically active concentration (HepG2-ACTB-RAB5A [4])
1 µM: lowest phenotypically active concentration (WPMY1-CANX-COX4 [5])
